According to the supplement of paper PMC5919970:
Where a name gives a salt, the structure may show the parent alone. Whole data set: some 2,000 compounds, median “fractional viability relative to vehicle” near 0.92, cut for the lowest 2% near 0.11. The full list was thinned out, with the lowest values kept by preference.

Test system: TYKNU
Test: fractional viability relative to vehicle; TYKNU is a high-grade serous ovarian cancer line; higher = less growth inhibition
Settings: 72 h, genotype: OPA1 knockout (sgOPA1 #2)
How it was run: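 Drug treatment lasted 72 h, with cells grown at 37 °C in 5% CO2 in RPMI 1640 supplemented with 10% FBS. Beforehand, TYKNU control cells or their lentiCRISPRv2 knockout derivatives had been seeded at 500 cells per well into drug-stamped 384-well plates carrying a ~2100-compound library at 2 or 10 μM, in duplicate. Viability came from Cell Titer Glo luminescence, with averaged duplicate treatment wells normalised to duplicate control wells in the same plate position.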

Row | Compound | fractional viability (2uM) | fractional viability (10uM)
1 | CC[C@@H]([C@H](C)O)n1ncn(-c2ccc(N3CCN(c4ccc(OC[C@@H]5CO[C@@](Cn6cncn6)(c6ccc(F)cc6F)C5)cc4)CC3)cc2)c1=O [Posaconazole] | 1.18 | 0.872
2 | Cc1cc(Nc2ncc(Cl)c(Nc3ccccc3S(=O)(=O)C(C)C)n2)c(OC(C)C)cc1C1CCNCC1 | 0.376 | 0.0286
3 | C=CC(=O)Nc1cc(Nc2nccc(-c3cn(C)c4ccccc34)n2)c(OC)cc1N(C)CCN(C)C | 0.766 | 0.0725
4 | NC(=O)c1nc(F)cnc1O [Favipiravir (T-705)] | 0.744 | 0.765
5 | CC(C)n1cnc2c(NCCc3ccc(O)cc3)nc(-c3csc4ccccc34)nc21 [StemRegenin 1 (SR1)] | 1.1 | 0.769
6 | COc1ccc(/C=C\c2cc(OC)c(OC)c(OC)c2)cc1O [Combretastatin A4] | 0.313 | 0.292
7 | COc1cc2nc(N3CCN(C(=O)C4CCCO4)CC3)nc(N)c2cc1OC (stereo unspecified) [Terazosin HCl] | 1.14 | 1.15
8 | CCOc1nc2cccc(C(=O)O)c2n1Cc1ccc(-c2ccccc2-c2noc(=O)[nH]2)cc1 [Azilsartan] | 0.997 | 1.12
9 | CN1CCC(COc2cnc(-c3cccc(Cn4nc(-c5cccc(C#N)c5)ccc4=O)c3)nc2)CC1 | 0.78 | 0.216
10 | CNC(=O)c1ccccc1Oc1nc(Nc2cc(OC)c(OC)c(OC)c2)ncc1Br | 0.717 | 0.828
11 | COc1cc2nc(N3CCN(C(=O)C4COc5ccccc5O4)CC3)nc(N)c2cc1OC (stereo unspecified) [Doxazosin Mesylate] | 1.1 | 1.22
12 | O=C(O)C(Cc1c[nH]c2ccccc12)N1C(=O)c2ccccc2C1=O (stereo unspecified) | 0.905 | 0.771
13 | OCCn1cc(-c2ccc3c(c2)CC/C3=N\O)c(-c2ccncc2)n1 | 1.14 | 0.942
14 | Cc1ccc(-c2c(-c3nn(C)c4ncnc(N5CC[C@H](N6CCCCC6)C5)c34)cnn2C)cc1 | 0.983 | 1.09
15 | Cc1ccc(C(=O)Nc2ccc(CN3CCN(C)CC3)c(C(F)(F)F)c2)cc1C#Cc1cnc2[nH]ncc2c1 | 0.589 | 0.115
16 | C[C@H](NC(=O)[C@@H](O)c1cc(F)cc(F)c1)C(=O)N[C@@H]1C(=O)N(C)c2ccccc2-c2ccccc21 | 1.2 | 1.02
17 | O=C(COc1ccc(Cl)cc1)NC1CCC(NC(=O)COc2ccc(Cl)cc2)CC1 (stereo not drawn) [ISRIB (trans-isomer)] | 1.09 | 0.976
18 | COc1cc2ncnc(Oc3ccc(CC(=O)Nc4cnn(C(C)C)c4)cc3)c2cc1OC | 0.949 | 0.942
19 | CN1CCN(C2CCN(C(=O)Nc3cc(Oc4ccc(NC(=O)C5(C(=O)Nc6ccc(F)cc6)CC5)c(F)c4)ccn3)CC2)CC1 [Golvatinib (E7050)] | 0.92 | 0.485
20 | CNC(=O)c1ccccc1Nc1nc(Nc2ccc(N3CCOCC3)cc2OC)ncc1Cl | 0.987 | 0.532
21 | Cc1cc(Cn2cnc3c2CC(C(=O)O)N(C(=O)C(c2ccccc2)c2ccccc2)C3)ccc1N(C)C (stereo unspecified) | 0.986 | 0.95
22 | CC(C)(C)NCC(O)COc1cccc2c1CCC(=O)N2 (stereo unspecified) [Carteolol HCl] | 0.973 | 0.93
23 | C=CC(=O)Nc1ccc2ncnc(Nc3cccc(Br)c3)c2c1 | 0.982 | 0.588
24 | COc1ccc(C2=N[C@H](c3ccc(Cl)cc3)[C@H](c3ccc(Cl)cc3)N2C(=O)N2CCNC(=O)C2)c(OC(C)C)c1 [Nutlin-3b] | 0.806 | 0.737
25 | CC(C)(Cc1ccc2ccccc2c1)NC[C@@H](O)COc1cccc(Cl)c1C#N | 1.06 | 0.0653

Row | Compound | fractional viability (2uM) | fractional viability (10uM)
26 | CCC[C@H](NC(=O)/C(C#N)=C/c1cccc(Br)n1)c1ccccc1 [Degrasyn (WP1130)] | 0.343 | 0.0765
27 | O=C(NO)c1cccc(C(=O)NCCc2ccccc2)c1 | 0.926 | 0.933
28 | NC(=O)c1ccc(N(C(N)=O)c2c(F)cccc2F)nc1-c1ccc(F)cc1F | 1.19 | 1.05
29 | CCCCCCCCCCCCc1ccc(S(=O)(=O)Nc2nncs2)cc1 | 1.06 | 1.05
30 | O=C(O)CCC(=O)Nc1ccc(Br)cn1 [Bikinin] | 0.818 | 0.759
31 | Cn1sc(=O)n(Cc2ccccc2)c1=O | 0.609 | 0.104
32 | O=C(NNc1nc2cc(F)ccc2n2cccc12)c1cnccn1 | 0.576 | 0.643
33 | O=C(O)CCNC(=O)c1ccccc1 [Betamipron] | 1.14 | 0.982
34 | O=C(O)c1ccccc1C(=O)Nc1ccc(-c2ccccc2)cc1 [Kartogenin] | 0.838 | 0.747
35 | Nc1cccc2c1C(=O)N(C1CCC(=O)NC1=O)C2=O (stereo unspecified) [Pomalidomide] | 1.18 | 1.05
36 | CN1CCC(Nc2nc(Nc3ccc(Oc4ccccc4)cc3)c3c(=O)[nH]cc(Br)c3n2)CC1 | 0.289 | 0.0528
37 | COC[C@H](NC(=O)c1cnc(C)s1)C(=O)N[C@@H](COC)C(=O)N[C@@H](Cc1ccccc1)C(=O)[C@@]1(C)CO1 [Oprozomib (ONX 0912)] | 0.153 | 0.136
38 | Cc1ccc(NC(=O)Nc2cc(C(F)(F)F)ccc2F)cc1Nc1ccc2c(c1)NC(=O)/C2=C\c1ccc[nH]1 | 0.83 | 0.932
39 | O=C1C(=O)N(Cc2ccc(Cl)c(Cl)c2)c2ccccc21 [Apoptosis Activator 2] | 0.461 | 0.287
40 | CC(=O)c1cc([N+](=O)[O-])c(Sc2cccc(Cl)c2Cl)s1 | 0.895 | 0.2
41 | COc1cccc2c1C(=O)c1c(O)c3c(c(O)c1C2=O)C[C@@](O)(C(C)=O)C[C@@H]3O[C@H]1C[C@H](N)[C@H](O)[C@H](C)O1 [Daunorubicin HCl] | 0.568 | 0.108
42 | Nc1ncnc2c1C(=O)N(c1ccc([C@H]3CC[C@H](CC(=O)O)CC3)cc1)CCO2 | 0.723 | 0.773
43 | NC[C@@](O)(c1ccc(Cl)cc1)c1ccc(-c2cn[nH]c2)cc1 | 0.858 | 0.87
44 | O=C(Nc1cccc(Cl)c1)c1ccccn1 | 1.19 | 1.02
45 | CCC[C@H](N[C@H]1CCc2cc(F)cc(F)c2C1)C(=O)Nc1cn(C(C)(C)CNCC(C)(C)C)cn1 | 0.786 | 0.87
46 | Cc1ccc(C(=O)Nc2ccc(CN3CCN(C)CC3)c(C(F)(F)F)c2)cc1C#Cc1cnc2cccnn12 | 0.67 | 0.106
47 | CC(=O)N1c2ccc(-c3ccc(C(=O)O)cc3)cc2[C@H](Nc2ccc(Cl)cc2)C[C@@H]1C | 0.529 | 0.337
48 | CN1CCN(c2ccc3nc(-c4c(N)c5c(F)cccc5[nH]c4=O)[nH]c3c2)CC1 [Dovitinib (TKI258) Lactate] | 0.815 | 0.0801
49 | N#C/C(=C\c1ccc(O)c(O)c1)C(=O)NCc1ccccc1 [AG-490 (Tyrphostin B42)] | 1.03 | 1.08
50 | COc1cc(N2CCC(N)CC2)ccc1Nc1ncc(Cl)c(-c2c[nH]c3ccccc23)n1 | 0.672 | 0.177

Row | Compound | fractional viability (2uM) | fractional viability (10uM)
51 | Cc1nc(C#Cc2ccnc(Cl)c2)c(C)n1-c1ccc(OC(F)(F)F)cc1 | 1.08 | 0.815
52 | CC(C)C[C@@H](C=O)NC(=O)[C@H](CC(C)C)NC(=O)[C@H](CC(C)C)NC(=O)OCc1ccccc1 | 0.236 | 0.144
53 | Cc1ccc(S(=O)(=O)c2ccc([N+](=O)[O-])o2)cc1 | 0.0667 | 0.0291
54 | COc1ccc(C2=N[C@@H](c3ccc(Cl)cc3)[C@@H](c3ccc(Cl)cc3)N2C(=O)N2CCNC(=O)C2)c(OC(C)C)c1 [Nutlin-3a] | 0.481 | 0.367
55 | NC(=O)c1cccc2[nH]c(-c3ccc(C4CCCN4)cc3F)nc12 (stereo unspecified) | 0.735 | 0.788
56 | COc1cc(/C=C/C(=O)N2CCN(CC(=O)N3CCCC3)CC2)cc(OC)c1OC [Cinepazide maleate] | 0.929 | 0.991
57 | O=C(O)C1=C[C@@H](O)[C@@H](O)[C@H](O)C1 [Shikimic Acid] | 1.04 | 0.875
58 | COc1ccc(C2=N[C@@H](c3ccc(Cl)cc3)[C@@H](c3ccc(Cl)cc3)N2C(=O)N2CCNC(=O)C2)c(OC(C)C)c1 [Nutlin-3] | 0.858 | 0.623
59 | O=C(Nc1ccccc1-c1cn2c(CN3CCNCC3)csc2n1)c1cnc2ccccc2n1 | 1.19 | 0.0331
60 | N#Cc1c(NC(=O)c2cccc3ccccc23)sc2c1CCCC2 [JNK Inhibitor IX] | 0.428 | 0.386
61 | CN(C)Cc1cccc(N=C(c2ccccc2)c2c(O)[nH]c3cc(C(=O)N(C)C)ccc23)c1 | 1.13 | 0.78
62 | O=C1NC(=O)/C(=C/c2ccc(-c3ccc(F)cc3O)o2)S1 | 0.814 | 0.742
63 | CN(C)C(=O)c1ccc(S(=O)(=O)c2ccc(NC(=O)[C@@](C)(O)C(F)(F)F)c(Cl)c2)cc1 | 0.83 | 0.753
64 | CN1CCN(c2ccc3nc(-c4c(N)c5c(F)cccc5[nH]c4=O)[nH]c3c2)CC1 [Dovitinib (TKI-258, CHIR-258)] | 0.815 | 0.25
65 | Cc1noc(C)c1-c1ccc(-c2cc(C(N)=O)c(NC(N)=O)s2)c(O[C@H]2CCNC2)c1 | 0.847 | 0.778
66 | CS(=O)(=O)CCNCc1ccc(-c2ccc3ncnc(Nc4ccc(OCc5cccc(F)c5)c(Cl)c4)c3c2)o1 | 1.05 | 0.369
67 | CC(=O)O/N=C1\C(=O)N(Cc2cc(Cl)ccc2Cl)c2ccc(Cl)cc21 | 1.06 | 0.985
68 | COc1cc(-c2ncn(/C=C\C(=O)OC(C)C)n2)cc(C(F)(F)F)c1 | 0.22 | 0.259
69 | C[C@@]1(c2cc(-c3cncnc3)c(F)cc2F)CCSC(N)=N1 | 1.12 | 0.948
70 | O=C(NC1CCN(CCCCC2(C(=O)NCC(F)(F)F)c3ccccc3-c3ccccc32)CC1)c1ccccc1-c1ccc(C(F)(F)F)cc1 [Lomitapide Mesylate] | 0.887 | 0.0779
71 | CC(C)(C)C(=O)Nc1ccc2c(c1)C(=O)C(=O)c1ccccc1-2 | 0.181 | 0.0604
72 | Cn1cc(-c2cnn3c(N)c(Br)c([C@@H]4CCCNC4)nc23)cn1 | 0.571 | 0.814
73 | COc1cc2ncnc(Sc3nnc(C)s3)c2cc1OC | 0.789 | 0.16
